Results on 18 molecules are retold here after PubChem BioAssay (NCATS).

Test [1] is described as follows: Viability qHTS for spleen associated tyrosine kinase inhibitor (SYKi) naive MV4-11 cells (AID 1963823). Further: nearly all actives have a fitted effect of over 40% in size. Put shortly: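 SYK inhibitor-naive MV4-11 cells, 500 per well, exposed to compounds for 72 hr at 37 C, 5% CO2. Viability read as CellTiter-Glo luminescence after 10 min at room temperature.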
A general note: qHTS replaces the single test concentration by a dilution series.

Test [2] in a line: Viability qHTS for spleen associated tyrosine kinase inhibitor (SYKi) drug resistant MV4-11 cells (AID 1963824). Further: nearly all actives have a fitted effect of over 35% in size. In a few lines:
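CellTiter-Glo luminescence, read 10 min after reagent addition, reports viability after a 72 hr compound exposure. Cells are an MV4-11 line made resistant to SYK inhibition, seeded at 500 per well onto compound-containing plates.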

“And” between values parts separate entries of the source, which are not always exact repeats. Equal entries are not always repeated. Records with an inconclusive call do not appear. The source made the active and inactive calls. The call rests on the fitted dose curve; in most records, active means well fitted cell-killing curve with a large enough effect; inconclusive means small, poorly fitted or top-dose-only effect, or effect the other way; inactive means no such curve, though single readings can be large or run the other way.
Potency means the concentration at half of the fitted maximal effect.

For `COC(=O)[C@H](Cc1ccc([N+](=O)[O-])cc1)NC(=O)c1cccc2ccccc12`, the figures for the Potency in test [1] and in test [2] were 5.8 µM (active) and 4.11 µM (active), respectively.
For the molecule `N#Cc1cc(-c2n[nH]c(-c3ccncc3)n2)ccn1`, the Potency result in test [1] and in test [2] was “inactive” each time.
For the molecule `CC(=O)c1[nH]cc(CCC(=O)O)c1CC(=O)O`, the Potency in test [1] is 0.231 µM (active). In test [2], the Potency result is “inactive”.
On the same counts, the results for `C=CCN(/C=C1\C(=O)OC(COC)C2(C)C1=C(O)C(=O)C1=C2C(OC(C)=O)CC2(C)C(=O)CCC12)CC=C` (stereo unspecified) are 13 µM (active) and 20.6 µM (active).
On the same counts, the results for `CCOC(=O)CCNc1cc(N2CCc3ccccc3CC2)nc(-c2cccnc2)n1` are “inactive” and 14.6 µM (active).
Regarding `CN1CCN(c2nc(C3=C(c4c[nH]c5ccccc45)C(=O)NC3=O)c3ccccc3n2)CC1`, the Potency in test [1] is 206 nM (active) and 833 nM (active); in test [2], 461 nM (active) and 2.35 µM (active).
Take `Fc1ccc(C2CCNC[C@H]2COc2ccc3c(c2)OCO3)cc1` (stereo partly specified): the Potency in test [1] was 16.4 µM (active); in test [2], 9.2 µM (active).
On the same counts, the results for `C[C@@H]1C(=O)O[C@H]2[C@@H](O)C34[C@H]5C[C@@H](C(C)(C)C)C36[C@@H](OC(=O)[C@@H]6O)O[C@@]4(C(=O)O5)[C@@]12O` (stereo partly specified) are “inactive” and “inactive”.
As for `COc1cc(N)c(Cl)cc1C(=O)NC[C@@H]1CCN2CCC[C@@H]12`, the Potency entry in test [1] and in test [2] was “inactive” throughout.
Turning to `C=C1C(=O)O[C@@H]2/C=C(\C)CC/C=C(/C=O)[C@H](OC)[C@@H](OC(=O)C(C)C)[C@@H]12`, the Potency in test [1] was 4.04 µM (active); in test [2] it was 2.55 µM (active).
On to `C/C(=C\CCC(C)C1=CCC2(C)OC3=C(CC12)C(=O)C(O)CC3)CO` (stereo unspecified), for which the Potency entry in test [1] and in test [2] was “inactive” throughout.
For `OC[C@H]1O[C@@H](OCCc2ccccc2)[C@H](O[C@@H]2OC[C@](O)(CO)[C@H]2O)[C@@H](O)[C@@H]1O`, the Potency entry in test [1] and in test [2] was “inactive” in each case.
Regarding `COc1c2c(c(C)c3c1C(=O)OC3)O[C@@]1(C)CC(O)C(C(C)(C)O)[C@](C)(CCC(=O)O)[C@H]1C2` (stereo partly specified), the Potency in test [1] is 7.96 µM (active); in test [2], 7.09 µM (active).
On the same counts, the results for `Cn1nnc(-c2ccc(-c3ccc(N4C[C@H](COP(=O)(O)O)OC4=O)cc3F)cn2)n1` are “inactive” and “inactive”.
On the same counts, the results for `COC(=O)CC1CC(c2ccc(O)cc2)=NO1` (stereo unspecified) are “inactive” and “inactive”.
On the same counts, the results for `CC1(C)[C@@H](O[C@H]2O[C@H](C(=O)O)[C@@H](O)[C@H](O)[C@H]2O[C@@H]2O[C@H](C(=O)O)[C@@H](O)[C@H](O)[C@H]2O)CC[C@]2(C)[C@H]3C(=O)C=C4[C@@H]5C[C@@](C)(C(=O)O)CC[C@]5(C)CC[C@@]4(C)[C@]3(C)CC[C@@H]12` are “inactive” and “inactive”.
On to `C/C(=C\CCC(C)(C)O)CCO[C@@H]1O[C@H](CO[C@@H]2O[C@@H](C)[C@H](O)[C@@H](O)[C@H]2O)[C@@H](O)[C@H](O)[C@H]1O`, for which the Potency entry in test [1] and in test [2] was “inactive” throughout.
Turning to `O=C(O)c1ccc(OC2OC(CO)C(O)C(O)C2O)cc1` (stereo unspecified), the Potency result in test [1] and in test [2] was “inactive” each time.
